From PubChem
ATXN2 expr inh – inhibitors of ATXN2 expression | HEK-293 ATXN2-luciferase reporter, luminescence, 24 h | Potency, µM (series often up to 57 µM), inactives show top-dose activity change, negative = inhibition, actives largely listed as inhibitors | 360,000 compounds, 0.72% hits | AID 1745845; note: potency is the fitted concentration of half-maximal effect; % is set by controls: 0 for no effect and ±100 for the full control effect; nearly all actives have a fitted effect of over 55% in size
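qHTS (up to 57 uM final) was run with 24 h compound exposure of reporter cells at 37 °C. Each well was multiplexed: SteadyGlo luminescence measured ATXN2-luciferase expression after a fluorogenic Gly-Phe-AFC viability readout (25 uM final).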
S2 tox – reduces viability in counter-screen for ATXN expression inhibitors. 400,000 compounds, 0.49% hits. AID 651635. Potency, µM (titrated, usually from 56.7 µM), most hits filed as cytotoxic. S2 cells (HEK-293 line with an ATXN2-luciferase reporter) viability, CellTiter-Fluor protease fluorescence, 24 h; note: potency is the fitted concentration of half-maximal effect; nearly all actives have a fitted effect of over 40% in size
Integrin act MD – integrin-mediated muscular dystrophy alleviation activation; alpha7betagal myoblasts, beta-gal FDG fluorescence, 48 h; Potency, µM (series often up to 38.3 µM), without a hit: at the top dose activation, usual class: activators; 350,000 compounds, 0.064% hits;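 note: potency is the fitted concentration of half-maximal effect; 100% = response of the positive control SU9516; nearly all actives have a fitted effect of over 60% in size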
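alpha7betagal+/- myoblasts (passage 13, 250/well) treated 48 h at 37C with compounds at 1:260 dilution of DMSO stock. Lysed, then beta-galactosidase activity read as FDG fluorescence (ex 480/em 540) after 30 min, with pre-read for autofluorescence.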
DRD3 agonist – D3 dopamine receptor (human) agonism. D3R DiscoveRx beta-arrestin cells, luminescence, 90 min. max activation, %. 410,000 compounds, 0.58% hits. AID 652048; in the data active = max activation above about 30%; note: 0% is about no effect
Target sequence (P35462 whole entry, looked up): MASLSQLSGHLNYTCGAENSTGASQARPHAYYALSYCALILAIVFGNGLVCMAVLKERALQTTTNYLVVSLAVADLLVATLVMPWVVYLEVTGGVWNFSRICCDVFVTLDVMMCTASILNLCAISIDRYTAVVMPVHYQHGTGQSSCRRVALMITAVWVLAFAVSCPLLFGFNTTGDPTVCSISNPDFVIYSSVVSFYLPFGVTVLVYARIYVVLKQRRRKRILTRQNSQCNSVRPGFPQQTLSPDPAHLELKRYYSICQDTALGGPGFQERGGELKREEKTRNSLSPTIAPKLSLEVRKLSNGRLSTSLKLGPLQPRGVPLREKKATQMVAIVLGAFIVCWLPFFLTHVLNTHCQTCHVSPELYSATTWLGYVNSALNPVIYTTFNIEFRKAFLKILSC
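Cells at 1500/well, incubated overnight, then treated with pinned compounds (dopamine as control) for 90 min at 37 degrees C. DiscoveRx reagent added for 30 - 60 minutes at room temperature; luminescence read.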
DRD3 antagonist – antagonists of human D3 dopamine receptor | 360,000 compounds, 2.5% hits | D3R cells, DiscoveRx beta-arrestin luminescence, antagonist mode; stronger effect = lower value | max response, negative = inhibition, % | P35462; in the data active = max response below about -50%; inconclusive = no clear call, values can overlap the other calls; note: % is set by controls: 0 for no effect and ±100 for the full control effect
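Cells expressing the human receptor were seeded at 1500 cells/well, incubated overnight at 37 degrees C in 5% CO2, then exposed to library compounds with dopamine controls for 90 minutes at 37 degrees C before luminescent detection.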
IL-1B inflam inh – inhibitors of inflammasome signaling (IL-1 beta secretion); THP-1 LPS/ATP IL-1B secretion, AlphaLISA, 16 h; stronger effect = lower value; activity change, % at 57.5 µM; 360,000 compounds, 4.7% hits; AID 743279; in the data active = activity change below about -50%; inconclusive = mostly about -30% to -49%; note: % is set by controls: 0 for no effect and ±100 for the full control effect
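Secreted IL-1B measured by AlphaLISA bead assay after 16 h compound exposure of THP-1 cells; compounds (final up to 57.5 uM) added 1 h before LPS (250 ng/mL) and ATP (1.25 mM) stimulation; lower signal means less secretion.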
Numbers without * were called inactive; i = inactive; ? = inconclusive; . = not tested or not shown; ! = not confirmed by another sample; [ ] = dose if it differs, or a comment. The list is not random: actives were taken first. Their share in the collection is about 7%. Unless noted, calls come from the whole dose curve; as a rule, active = well fitted curve in the direction sought with a large enough effect; inconclusive = small, poorly fitted or top-dose-only effect, or another doubt; inactive = no such curve, though single readings can be large; an effect the other way counts as inactive or inconclusive.

SMILES | ATXN2 expr inh | S2 tox | Integrin act MD | DRD3 agonist | DRD3 antagonist | IL-1B inflam inh
Cn1cc(Br)c(C(=O)Nc2sc3c(c2C(N)=O)CCCC3)n1 | 42% | i | 15% | -10 | 6 | -82*
Cc1ccc(S(=O)(=O)N2C[C@H]3n4c(=O)ccc(=O)n4C[C@H](OC(=O)Nc4cccs4)[C@@]3(O)C2)cc1 | -13% | ? | 1% | -2 | -5 | -79*
CS(=O)(=O)N(CC(=O)Nc1ccccc1-c1ccccc1)c1cccc(F)c1 | -37% | i | -8% | -1 | 0 | -13
COc1ccccc1CCNC(=O)C1CCN(c2nnc(C)c3c(C)n(-c4ccc(C)cc4)nc23)CC1 | -10% | ? | -10% | 17 | -70* | -10
O=C(OCC(=O)N1CCN(C(=O)c2ccco2)CC1)c1cn(-c2ccccc2)nc1-c1ccccc1 | 7% | i | 19% | 4 | -13 | -62*
CN(C)CCCN(C(=O)COc1ccc(Cl)cc1)c1nc2ccc(F)cc2s1 | -10% | i | 5% | -12 | -27 | -65*
c1ccc(-c2ccc3c(c2)NCCN3)cc1 | . | i | 3% | 7 | -16 | -75*
COc1nc(-c2ccccc2)c2cc(C)ccc2n1 | 5% | i | -25% | 4 | 6 | 16
COc1ccc(NC(=O)C(NC(=O)c2ccc(C)cc2)c2ccccc2)cc1 (stereo not drawn) | -15% | i | -17% | -16 | 6 | 0
O=C(CN1CC[n+]2c(-c3cccs3)csc21)c1ccc(Br)cc1 | -19%[11.3 µM] | i | 3% | -4 | 9 | ?
CCN1CCN(CC(=O)N/N=C/c2cc(Br)cs2)CC1 | . | i | 10% | -4 | -53* | 7
COc1ccc(C(=O)NC(C)CCc2ccccc2)c(O)c1 (stereo not drawn) | 13% | ? | 26% | 5 | -18 | -55*
COc1ccc(OC)c(NC(=O)CCN2CC(C)OC(C)C2)c1 (stereo not drawn) | 1% | i | 3% | -1 | 3 | 0
C[C@@H](CN1c2ccccc2Sc2ccccc21)N(C)C | . | i | . | . | . | .
O=C(Nc1ccc(Cn2ccnc2)cc1)c1cccc(C(F)(F)F)c1 | -17% | i | -15% | -8 | 6 | -54*
COc1ccccc1N1CCN(C(=O)/C=C/c2cccs2)CC1 | 17% | i | 2% | 1 | 2 | -9
Cc1nc(NC(=O)/C=C/c2ccccc2)n[nH]1 | 4%[11.3 µM] | i | -71% | -3 | -26 | -114*
Cc1ccc(C(=O)N2C(=S)C(c3ccc(F)cc3)=NC23CCN(C)CC3)cc1 | 22µM* | 25µM* | -39% | -4 | 4 | -9
Cc1ccccc1-c1nc(CN2CCC(C(=O)NCCC3=CCCCC3)CC2)c(C)o1 | . | . | -48% | 0 | ? | -61*
CCc1cccc(OCCCCNCCCOC)c1 | -10% | i | 0% | -39 | -79* | -12
CC(C)(C)NC(=O)Cn1nnc(-c2ccc(OCc3c(F)cccc3Cl)cc2)n1 | -14% | i | -49% | 19 | 12 | ?
O=C(C1=C[C@H](C2CC2)C[C@H](OCc2ccc(CO)cc2)O1)N1CCN(Cc2ccc3c(c2)OCO3)CC1 | -27% | i | 0% | -8 | -4 | 0
CN(C)c1ccccc1-c1cc(NC=O)c2ncc(-c3cccc(C(F)(F)F)c3)n2c1 | ? | . | . | -3 | -18 | -74*
CC(=O)O[C@H]1C(=O)[C@@]2(C)[C@H]([C@H](OC(=O)c3ccccc3)[C@]3(O)C[C@H](OC(=O)[C@H](O)C(NC(=O)c4ccccc4)c4ccccc4)C(C)=C1C3(C)C)[C@]1(OC(C)=O)CO[C@@H]1C[C@@H]2O (stereo partly drawn) | -25% | ? | . | 7 | 32 | 10
COc1ccc(Br)cc1C(=O)Nc1ccc2oc(-c3cccnc3)nc2c1 | -12% | i | . | 24 | . | .
SMILES | ATXN2 expr inh | S2 tox | Integrin act MD | DRD3 agonist | DRD3 antagonist | IL-1B inflam inh
CN(C(=O)/C=C/c1ccccc1)C1CCCCC1 | 36% | i | 31% | 5 | 1 | -51*
O=C(OCn1ncc(Br)c(Br)c1=O)c1ccccc1Cl | 7.9µM* | 10µM* | -63% | -33 | -88* | -100*
CC1(c2ccc(Cl)cc2)NC(=O)N(CC(=O)NCc2ccc(F)cc2)C1=O (stereo not drawn) | 2% | i | 15% | -29 | 1 | -14
Cc1ccc(-c2nnn(CC(=O)N(c3ccccc3)C(C(=O)NCC3CCCO3)c3ccc(F)cc3)n2)o1 (stereo not drawn) | -4% | i | 12% | 2 | -8 | 14
CCN(CC)CCOc1ccc(Cc2ccccc2)cc1 | ? | i | . | -20 | . | .
CN(C)CCN1C(=O)C2C(C(=O)Nc3cc(Cl)cc(Cl)c3)C3C=CC2(O3)C1C(=O)NC1CCCCC1 (stereo not drawn) | -12% | i | -54% | 17 | -1 | -68*
COc1ccc(N2CCN(Cc3cc(=O)oc4ccc(Cl)cc34)CC2)cc1 | -8% | i | -4% | 3 | 2 | 0
COc1cc(CNCCSc2nnnn2C)cc(Br)c1OCc1ccc(F)cc1 | ? | i | -14% | -17 | -19 | -50*
CC(C)(C)OC(=O)C[C@@H]1C/C=C\C[C@@H](CC(=O)NCCO)C(=O)NC[C@@H](c2ccccc2)OC1=O | 4% | i | 9% | -7 | -63* | 1
CN(Cc1cccs1)C(=O)CCNS(=O)(=O)c1ccc(Br)cc1 | -12% | i | -30% | -2 | 1 | 6
Clc1ccc(CN2CCC(c3ccccc3)CC2)cc1 | . | i | -13% | 1 | -131* | 2
COc1ccc(CCNC(=O)/C=C/c2ccc(S(=O)(=O)N3CCOCC3)cc2)cc1 | 0% | i | 62% | 2 | 7 | -8
CCOc1ccc(C)cc1-n1nc2ccccc2n1 | ? | i | -3% | -1 | 38 | -1
CCC(C)c1c(N)n(S(=O)(=O)c2ccc(C)cc2)oc1=O (stereo not drawn) | 1% | i | 2% | 1 | 7 | 5
O=C(c1ccco1)N1CCN(C(=O)c2cccn3c(=O)c4c5c(sc4nc23)CCCC5)CC1 | . | i | ? | -8 | 2 | -25
Cc1c(C(=O)N2CCN(c3ccc(F)cc3)CC2)sc2ncnc(N3CCN(c4ccccn4)CC3)c12 | ? | i | -24% | 17 | 45 | -84*
C#CCOCCOCCOCCNc1nc(N2CCN(C(=O)[C@H](CCC(=O)O)n3cc(C(N)Cc4ccc(O)cc4)nn3)CC2)nc(N2CCN(C(=O)[C@H](CCC(=O)O)n3cc(C(N)[C@H](C)CC)nn3)CC2)n1 (stereo partly drawn) | -2% | i | -10% | 7 | -13 | 20
